Rows were chosen to be rich in hits. Some 21% of all compounds tested hit in one or more screens of this group.
D3 antag: blocks the human D3 dopamine receptor. max response, negative = inhibition, %. P35462. 360,000 tested, 2.5% active. AID 652054. D3R cells, DiscoveRx beta-arrestin luminescence, antagonist mode; stronger effect = lower value; in the data active means max response below about -50%; inconclusive means no clear call, values can overlap the other calls; further: on the % scale 0 is the no-effect control and ±100 the full control effect
Target sequence (P35462 whole entry, looked up): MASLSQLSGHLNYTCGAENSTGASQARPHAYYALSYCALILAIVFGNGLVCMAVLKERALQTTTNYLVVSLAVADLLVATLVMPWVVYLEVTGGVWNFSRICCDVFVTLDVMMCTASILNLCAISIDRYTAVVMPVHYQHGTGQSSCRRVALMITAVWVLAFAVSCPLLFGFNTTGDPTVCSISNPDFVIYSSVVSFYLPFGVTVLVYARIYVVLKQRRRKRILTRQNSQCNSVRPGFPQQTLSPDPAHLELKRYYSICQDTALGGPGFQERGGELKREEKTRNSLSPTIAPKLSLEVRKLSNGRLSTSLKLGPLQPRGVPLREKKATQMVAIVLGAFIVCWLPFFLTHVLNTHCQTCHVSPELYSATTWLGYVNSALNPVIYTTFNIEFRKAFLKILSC
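Cells plated overnight at 1500 cells/well, then exposed to library compounds with dopamine controls for 90 minutes at 37 degrees C. DiscoveRx reagent added for 30–60 minutes at room temperature; luminescence read, quantitative HTS format.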
D3 ag: agonists of human D3 dopamine receptor; D3R DiscoveRx beta-arrestin cells, luminescence, 90 min; max activation, %; 410,000 tested, 0.58% active; AID 652048; in the data active means max activation above about 30%; further: 0% is about no effect
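Cells at 1500/well, incubated overnight, then treated with pinned compounds (dopamine as control) for 90 min at 37 degrees C. DiscoveRx reagent added for 30 - 60 minutes at room temperature; luminescence read.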
DT40 TDP1 CPT: DT40-hTDP1 cell growth loss with CPT | chicken DT40 Tdp1-/-;hTDP1 cells + 20 nM CPT, ATP luminescence, 48 h | Potency, µM (titrated, usually from 46.2 µM), for the others: at the top dose activity change, negative = growth inhibition, actives largely listed as inhibitors | 420,000 tested, 12% active | AID 686979; further: potency means the concentration at half of the fitted maximal effect; on the % scale 0 is the no-effect control and ±100 the full control effect; nearly all actives have a fitted effect of over 55% in size
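Cell growth measured by CellTiter-Glo luminescence after a minimum 48 h, 37 C compound exposure with 20 nM CPT in Tdp1-knockout DT40 cells stably expressing hTDP1, seeded 400/well; qHTS titration format.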
IL1B secr inh: inflammasome signaling inhibition, IL-1 beta readout; 360,000 tested, 4.7% active; activity change, % at 57.5 µM; AID 743279; THP-1 LPS/ATP IL-1B secretion, AlphaLISA, 16 h; stronger effect = lower value; in the data active means activity change below about -50%; inconclusive means mostly about -30% to -49%; further: on the % scale 0 is the no-effect control and ±100 the full control effect
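Secreted IL-1B measured by AlphaLISA bead assay after 16 h compound exposure of THP-1 cells; compounds (final up to 57.5 uM) added 1 h before LPS (250 ng/mL) and ATP (1.25 mM) stimulation; lower signal means less secretion.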
ClpP mod: qHTS Assay for Activators of ClpP; purified B. subtilis ClpP, FRET peptide cleavage, 20 min; Potency, µM (series often up to 57.5 µM), for the others: top-dose activity change, negative = active; ATP-dependent Clp protease proteolytic subunit (Bacillus subtilis (strain 168)), P80244; 340,000 tested, 1.9% active; active means well fitted falling curve with a large enough effect; inconclusive means small, poorly fitted or top-dose-only effect; inactive means no such curve, though single readings can be large or run the other way; further: potency means the concentration at half of the fitted maximal effect; the source files actives as falling curves though it sought activators and does not explain the sign; nearly all actives have a fitted effect of over 65% in size
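Purified B. subtilis ClpP, 10 microg/mL final in Tris/HCl pH8 with KCl, BSA, glycerol and Tween-20, cleaved an Abz/nitrotyrosine-quenched decapeptide. Fluorescence (ex 320, em 430) was read at 0 and 20 min at room temperature. Delta was normalized to 5.8 microM ADEP and DMSO/no-enzyme controls.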
TDP1 cell noCPT: qHTS for Inhibitors of human tyrosyl-DNA phosphodiesterase 1 (TDP1): qHTS in cells in absence of CPT; DT40 Tdp1-/- hTDP1 cells, no CPT, ATP luminescence, 48 h; Potency, µM (series often up to 46.2 µM), for the others: top-dose activity change, negative = growth inhibition, hits mostly inhibitors; 420,000 tested, 15% active; AID 686978, 2013; further: potency means the concentration at half of the fitted maximal effect; on the % scale 0 is the no-effect control and ±100 the full control effect; nearly all actives have a fitted effect of over 55% in size
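Luminescent ATP content (CellTiter-Glo) served as the growth readout. Knockout chicken DT40 cells expressing human TDP1 were exposed to compounds without camptothecin for a minimum 48 hr at 37 °C.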
Active calls of the source: *; ? = inconclusive; · = no result shown. Unless noted, the call rests on the fitted dose curve; in most records, active means well fitted inhibition curve with a large enough effect; inconclusive means small, poorly fitted or top-dose-only effect; inactive means flat fitted curve, though single readings scatter.

SMILES | D3 antag | D3 ag | DT40 TDP1 CPT | IL1B secr inh | ClpP mod | TDP1 cell noCPT
CCc1nc2ccc(C(=O)NCCOc3ccc(OC)cc3)cn2c1N(C)C(=O)C1CCCCC1 | -23.6 | -4.2 | ? | -8.2 | -4.0% | 20.6µM*
CCc1cccc(C)c1NC(=O)CSc1nc2c(c(=O)[nH]1)CCC2 | · | 0.5 | -21.6% | · | -4.1% | -16.9%
Cc1cc(C)nc(Nc2nc3ccccc3o2)n1 | -18.4 | -15.5 | -3.1% | -76.0* | · | ?
CC(=O)N1CCC(N(CCCOC(C)C)C(=O)Nc2ccc(Cl)cc2)CC1 | -17.4 | -3.3 | -15.2% | -3.2 | 3.3% | -16.6%
CCn1c2ccccc2c2nnc(SC3CCOC3=O)nc21 (configuration not stated) | · | · | -17.0% | · | 0.1% | -9.6%
CCOC(=O)c1cc[n+](CC(=O)c2ccc(F)cc2)cc1 | 2.8 | 2.7 | -16.0% | -13.7 | -1.0% | -8.7%
Cc1ccc(C(=O)Nc2nc(-c3ccccn3)cs2)o1 | -0.6 | -4.2 | 5.8µM* | 164.6 | 1.3% | 3.66µM*

Screening data deposited in PubChem by National Center for Advancing Translational Sciences (NCATS).
